In all, about 68,000 compounds went through this assay and about 2,700 (4%) showed an effect of 50% or more. This is one part of a sample in which strong results are shown more often than they occur.
Each molecule was assayed on Plasmodium berghei (assay: Screen against P. berghei liver stage (PbLuc), transformed with Luciferase, at 2uM). Details: tested at 2 uM.
Assay type: functional, HepG2

Going from `CC(C)(C)SCC(=O)NC(C)(C(N)=O)c1cccc(Cl)c1` (configuration not stated) to `CC(NC(=O)Nc1ccc(-n2cncn2)cc1)C(=O)NC(C)(C)C` (configuration not stated), the INHIBITION rises from -20.64% to 12.01%.

First: COCc1csc(NC(=O)NCc2ccsc2)n1
Second: COCc1csc(NC(=O)NCc2ccccn2)n1
The INHIBITION of the first is lower: -21.99% for the first, -4.91% for the second.

Going from `COCc1csc(NC(=O)NCc2ccc(C)s2)n1` to `CC[C@@H](CO)NC(=O)c1coc(COc2ccc3sc(C)nc3c2)n1`, the INHIBITION falls from 50.93% to -10.58%.

Compared with `COc1ccc(CCC(=O)NC2CCC(O)CC2)cc1OC` (configuration not stated), `Cc1cccc2nc(CNC(=O)N3CCC(OCC4CC4)CC3)cn12` is higher in INHIBITION: -59.24% for the first, 38.2% for the second.

First: Cc1nc(C)n(C2CCCN(C(=O)c3ncoc3C(C)C)C2)n1 (configuration not stated)
Second: CC(C)c1ocnc1C(=O)N1CCCC(c2ccn[nH]2)C1 (configuration not stated)
The INHIBITION of the first is lower: -12.27% for the first, 70.81% for the second.

Compared with `Cc1[nH]ncc1C(=O)N1CCCC(c2ccn[nH]2)C1` (configuration not stated), `Cc1c[nH]c(C2CCCN(Cc3ccccc3C(=O)O)C2)n1` (configuration not stated) is lower in INHIBITION: -1.46% for the first, -2.35% for the second.

First: CCCN(C(=O)c1ocnc1C)C1CCCN(Cc2ccccc2)C1 (configuration not stated)
Second: Cn1cc(Cl)cc1C(=O)N1CCCN(Cc2ccccc2)CC1
The INHIBITION of the first is higher: 4.72% for the first, -7.88% for the second.

Compared with `CC(C)C(O)C(C)(C)CNC(=O)NCc1ccc(-n2cncn2)cc1` (configuration not stated), `CC(O)CC(C)(C)CNC(=O)NCc1cccc(-n2cncn2)c1` (configuration not stated) is lower in INHIBITION: 53.19% for the first, 1.22% for the second.

First: CSC(C)(C)CNC(=O)NCc1cccc(-n2ccnc2)c1
Second: CSC(C)(C)CNC(=O)NCc1cccc(-n2cncn2)c1
The INHIBITION of the first is lower: -27.12% for the first, 54.29% for the second.

First: CC(O)(CNC(=O)NCc1cccc(-n2cncn2)c1)c1ccco1 (configuration not stated)
Second: COCc1cccc(NCc2cccnc2)c1
The INHIBITION of the first is lower: -33.81% for the first, -12.52% for the second.

Compared with `Cc1noc(C)c1CNC1CCN(c2ccccc2OC(F)F)C1` (configuration not stated), `Cc1noc(C)c1CC(=O)N1CCC(c2ccn3nccc3n2)CC1` is higher in INHIBITION: -15.77% for the first, 52.57% for the second.

Going from `CO[C@@H]1CN(Cc2scnc2C)[C@@H]2CCCO[C@@H]21` to `CO[C@H]1CC[C@H]2[C@H]1OCCN2C(=O)C1=CCCC1`, the INHIBITION falls from 34.23% to 28.81%.

Compared with `CC(C)n1nc(CNc2ncccn2)c2c1CN(C1CCOCC1)CC2`, `Cc1nn(C(C)C)c(C)c1CN1CCN(C2CCCCC2)C(=O)C1` is lower in INHIBITION: 38.49% for the first, -22.72% for the second.

Going from `Cc1noc(NC(=O)c2ccc(Br)cc2)n1` to `CSCCNC(=O)c1coc(COc2ccc(F)cc2)n1`, the INHIBITION rises from -43.47% to 1.88%.

First: OCCN1CCN(CC(O)c2cc(Cl)ccc2Cl)CC1 (configuration not stated)
Second: CCN1CCN(CC(O)c2cc(Cl)ccc2Cl)CC1 (configuration not stated)
The INHIBITION of the first is higher: -21.76% for the first, -31.79% for the second.

Going from `CCOCCN1CCN(CC(O)c2cc(Cl)ccc2Cl)CC1` (configuration not stated) to `CCN1CCC(Cn2ccc3ccc(C(=O)OC)cc3c2=O)C1` (configuration not stated), the INHIBITION falls from 50.61% to 39.26%.

Compared with `CCCn1cnnc1CNC(=O)C1COc2ccc(OC)cc2C1` (configuration not stated), `CC[C@@H](CO)NC(=O)c1coc(COc2ccc(OC)cc2)n1` is higher in INHIBITION: 21.14% for the first, 53.26% for the second.

Going from `O=C(Nc1ccccc1)c1ccc2c(c1)C1(CCCCC1)CN2` to `O=C(Nc1ccccc1)[C@H]1O[C@H](CCN2CCCCC2)CC[C@@H]1O`, the INHIBITION rises from -9.98% to 4.04%.

Compared with `Cc1nc(CC(=O)N2CCC(c3ccn4nccc4n3)CC2)cs1`, `Cc1nc(C)c(CC(=O)N2CCC(c3ccn4nccc4n3)CC2)s1` is higher in INHIBITION: 3.03% for the first, 3.58% for the second.

Compared with `Cn1cc(CN2CCO[C@@H]3CN(Cc4ccoc4)C[C@@H]3C2)cn1`, `Cn1ccnc1CN1CCC2(CC1)CCN(Cc1ccoc1)C2` is lower in INHIBITION: -0.35% for the first, -78.53% for the second.

First: CO[C@H]1CC[C@H]2[C@H]1OCCN2CCOCc1ccccc1
Second: Cn1cccc1C(=O)N1CCO[C@H]2[C@H](OCc3cccnc3)CC[C@@H]21
The INHIBITION of the first is lower: -4.99% for the first, 0.32% for the second.

Going from `COC(=O)CCNC(=O)c1coc(COc2ccc(F)cc2)n1` to `CNS(=O)(=O)CCNC(=O)c1coc(COc2ccc(F)cc2)n1`, the INHIBITION falls from 56.16% to -38.4%.

Compared with `CC[C@H](CO)NC(=O)c1coc(COc2ccccc2F)n1`, `O=S(=O)(Cc1ccc(F)c(Cl)c1)NC(CO)c1ccco1` (configuration not stated) is higher in INHIBITION: -9.75% for the first, 26.62% for the second.

Compared with `Cc1ccc(CN2CCC3(CC2)CCN(Cc2ccoc2)CC3)cc1`, `Cc1ccc(CN2CCCC3(CCN(Cc4ccoc4)CC3)C2)cc1` is higher in INHIBITION: 14.93% for the first, 78.88% for the second.

Compared with `O=C1NCCN(CC2CCCCC2)C1CC(=O)N1CCc2n[nH]cc2C1` (configuration not stated), `O=C1NCCN(Cc2ccccc2)C1CC(=O)N1CCc2n[nH]cc2C1` (configuration not stated) is higher in INHIBITION: 5.17% for the first, 50.32% for the second.

Compared with `O=C1NCCN(Cc2cccnc2)C1CC(=O)N1CCc2n[nH]cc2C1` (configuration not stated), `CN(C)C(=O)COCc1cncc2c1CCN(Cc1ccccn1)C2` is higher in INHIBITION: -3.25% for the first, 41.93% for the second.

First: CN(C)c1nc2c(c(N3CCC4(CCCNC4=O)C3)n1)CCCC2 (configuration not stated)
Second: Cc1nc2c(c(N3CCC4(CCCNC4=O)C3)n1)CCC2 (configuration not stated)
The INHIBITION of the first is higher: 42.17% for the first, 27.85% for the second.

Compared with `Cc1cc(C2CCC2)nc(N2CCC3(CCCNC3=O)C2)n1` (configuration not stated), `Cc1nc(N2CCC3(CCCNC3=O)C2)nc2c1CCCC2` (configuration not stated) is higher in INHIBITION: 4.74% for the first, 62% for the second.

Going from `CNc1nc(N2CCC3(CCCNC3=O)C2)nc2c1CCC2` (configuration not stated) to `O=C1NCCCC12CCN(c1nc3c(c(C(F)(F)F)n1)CCCC3)C2` (configuration not stated), the INHIBITION falls from 56.49% to 1.42%.

Going from `O=c1[nH][nH]c2cn(-c3ccccc3)c(=O)n12` to `O=C1NCC(C(=O)Nc2ncc(Cc3ccccc3)s2)N1` (configuration not stated), the INHIBITION rises from -73.41% to 53.98%.

Going from `N#CCCn1cnc2c(F)cc(Br)cc2c1=O` to `CCn1c(Nc2ccccc2OC)nc2c(C)nn(C)c2c1=O`, the INHIBITION rises from -23.16% to -18.88%.

Going from `c1cc(-c2nnc(C3CCCN(CC4CCCCC4)C3)o2)ccn1` (configuration not stated) to `Cc1noc2nc(C3CCN(CC4CCCCC4)CC3)cc(C(F)F)c12`, the INHIBITION falls from 29.48% to -7.7%.

First: Cc1ccc(OCCCC(=O)Nc2nonc2C)cc1C
Second: CCOCCCC(=O)Nc1cccnc1-n1ccnc1C
The INHIBITION of the first is higher: -9.17% for the first, -12.09% for the second.

First: CN(C)CCOCc1cncc2c1CCN(Cc1ccccn1)C2
Second: COCc1cncc2c1CCN(Cc1ccccn1)C2
The INHIBITION of the first is higher: 56.21% for the first, 0.3% for the second.

First: O=C(c1ccnn1COc1ccc(Cl)cc1)N1CCOCC1
Second: O=C1CN(C(=O)C2CCCCC2)CC(O)CN1Cc1ccc(Cl)cc1 (configuration not stated)
The INHIBITION of the first is lower: 8.56% for the first, 43.15% for the second.

First: Cc1nc(CN(C)c2nccc(C(F)(F)F)n2)cs1
Second: COc1ccnc(N(C)Cc2csc(C)n2)n1
The INHIBITION of the first is higher: 60.13% for the first, -21.99% for the second.

Compared with `Cc1nc(CN(C)c2nccc(N(C)C)n2)cs1`, `Cc1nn(C)c(C)c1Cc1nc(N(C)C)no1` is higher in INHIBITION: -13.89% for the first, 20.71% for the second.

First: CC(C)c1nccn1Cc1cc(C(=O)NCC(F)(F)F)n[nH]1
Second: Cc1nccn1-c1ncccc1NC(=O)CCOCC(C)C
The INHIBITION of the first is lower: -7.52% for the first, 53.54% for the second.

First: O=C1NCC(C(=O)Nc2ncc(Cc3ccc(F)cc3)s2)N1 (configuration not stated)
Second: O=C1NCC(C(=O)Nc2ncc(Cc3cccc(F)c3)s2)N1 (configuration not stated)
The INHIBITION of the first is higher: 21.39% for the first, 3.06% for the second.

First: COCc1cccc(C(=O)N2CCCN(C(=O)OCC(C)C)CC2)c1
Second: CC(C)OCc1ncn2c1CN(Cc1cccs1)CCC2
The INHIBITION of the first is higher: 29.19% for the first, 16.22% for the second.

Compared with `COC(=O)CNC(=O)c1c(-n2cnnn2)sc2c1CCCC2`, `Cc1ccc(-n2cnnn2)cc1NCC(=O)Nc1cc(F)ccc1F` is higher in INHIBITION: 17.26% for the first, 19.95% for the second.

First: Cc1nc(CO[C@H]2CN(C(=O)c3cccn3C)[C@@H]3COC[C@H]23)cs1
Second: Cc1nnc([C@]23COC[C@H]2CN(Cc2cccs2)C3)o1
The INHIBITION of the first is higher: 36.75% for the first, 27.73% for the second.

Going from `O=C(Nc1ccccc1)[C@H]1O[C@H](CCN2CCNCC2)CC[C@@H]1O` to `CN1CCN(CC[C@@H]2CC[C@H](O)[C@@H](C(=O)Nc3ccccc3)O2)CC1`, the INHIBITION falls from 51.81% to 29.85%.

Compared with `CCN1CCCC1CNCc1cc2cc3c(cc2[nH]c1=O)OCCO3` (configuration not stated), `CCNC(=O)NC1CCCN(c2ccc(C)cc2)C1=O` (configuration not stated) is lower in INHIBITION: 16.87% for the first, 10.63% for the second.

Compared with `CCCNC(=O)[C@@H]1CCCN1[C@@H](C(=O)NC)C1CC1`, `CCNC(=O)[C@@H]1CCCN1[C@@H](C(=O)NC)C1CC1` is higher in INHIBITION: 40.28% for the first, 54.01% for the second.

Going from `CNC(=O)[C@@H](C1CC1)N1CCC[C@H]1C(=O)NCC(C)C` to `C=C(C)Cn1nc(C)c(CN2CCN(C3CCCCC3)C(=O)C2)c1C`, the INHIBITION falls from 40.28% to -17.01%.

Compared with `Cn1ccnc1CN1CCC2(CC1)CC(N1CCCC1)c1ccccc12` (configuration not stated), `COc1ccc2c(C)nc(N3CCN([C@H]4CCCC[C@@H]4O)CC3)nc2c1` is lower in INHIBITION: -11.26% for the first, -104.21% for the second.

Going from `Cc1nn(CCO)c(C)c1CN1CCN(C2CCCCC2)C(=O)C1` to `Cc1cc(CN2C[C@@H]3COC[C@]3(c3nnc(C)o3)C2)no1`, the INHIBITION falls from 57.21% to -83.05%.

Going from `O=C(CCNS(=O)(=O)c1ccc(Cl)cc1)NCc1ccoc1` to `O=C(CCNS(=O)(=O)c1ccc(F)cc1)NCc1ccoc1`, the INHIBITION rises from -29.08% to 12.01%.

First: CCOCc1nnc(NCc2cccnc2)o1
Second: CCOCc1nnc(NCc2cccc(C)c2)o1
The INHIBITION of the first is lower: 54.29% for the first, 55.39% for the second.

Going from `Cc1cccc(CNc2nnc(C(C)C)o2)c1` to `Cc1cccc(CNc2n[nH]c(C)n2)c1`, the INHIBITION rises from 3.62% to 14.11%.

Compared with `CCOCc1nnc(NCc2ccsc2)o1`, `Cc1nnc([C@]23COC[C@H]2CN(Cc2nccs2)C3)o1` is higher in INHIBITION: -19.14% for the first, 51.36% for the second.

Compared with `Cn1c(CS(=O)(=O)Cc2ccc(Cl)cc2)cc(=O)n(C)c1=O`, `CC(C)COCCC(=O)Nc1cccnc1-n1cncn1` is lower in INHIBITION: 26.34% for the first, 22.88% for the second.

`CC(C)(C)c1noc(CCCC(=O)NCC2CCS(=O)(=O)C2)n1` (configuration not stated) gave an INHIBITION of -12.82%.
